Results: ChEMBL document CHEMBL1961873, “Compounds: GSK PKIS; Assays: Nanosyn kinase panel” (2012)

Assays:
[1] = target: Tyrosine-protein kinase Fyn (Homo sapiens) (UniProt P06241); details: at 1 µM
[2] = target: Tyrosine-protein kinase HCK (Homo sapiens) (UniProt P08631); details: at 0.1 µM
[3] = target: Tyrosine-protein kinase HCK (Homo sapiens) (UniProt P08631); details: at 1 µM
[4] = target: Insulin-like growth factor 1 receptor (Homo sapiens) (UniProt P08069); details: at 0.1 µM
[5] = target: Insulin-like growth factor 1 receptor (Homo sapiens) (UniProt P08069); details: at 1 µM
[6] = target: Insulin receptor (Homo sapiens) (UniProt P06213); details: at 0.1 µM
[7] = target: Insulin receptor (Homo sapiens) (UniProt P06213); details: at 1 µM
[8] = target: Insulin receptor-related protein (Homo sapiens) (UniProt P14616); details: at 0.1 µM
[9] = target: Insulin receptor-related protein (Homo sapiens) (UniProt P14616); details: at 1 µM
[10] = target: T1, Tyrosine-protein kinase ITK/TSK (Homo sapiens) (UniProt Q08881); details: at 0.1 µM
T1 sequence (whole entry): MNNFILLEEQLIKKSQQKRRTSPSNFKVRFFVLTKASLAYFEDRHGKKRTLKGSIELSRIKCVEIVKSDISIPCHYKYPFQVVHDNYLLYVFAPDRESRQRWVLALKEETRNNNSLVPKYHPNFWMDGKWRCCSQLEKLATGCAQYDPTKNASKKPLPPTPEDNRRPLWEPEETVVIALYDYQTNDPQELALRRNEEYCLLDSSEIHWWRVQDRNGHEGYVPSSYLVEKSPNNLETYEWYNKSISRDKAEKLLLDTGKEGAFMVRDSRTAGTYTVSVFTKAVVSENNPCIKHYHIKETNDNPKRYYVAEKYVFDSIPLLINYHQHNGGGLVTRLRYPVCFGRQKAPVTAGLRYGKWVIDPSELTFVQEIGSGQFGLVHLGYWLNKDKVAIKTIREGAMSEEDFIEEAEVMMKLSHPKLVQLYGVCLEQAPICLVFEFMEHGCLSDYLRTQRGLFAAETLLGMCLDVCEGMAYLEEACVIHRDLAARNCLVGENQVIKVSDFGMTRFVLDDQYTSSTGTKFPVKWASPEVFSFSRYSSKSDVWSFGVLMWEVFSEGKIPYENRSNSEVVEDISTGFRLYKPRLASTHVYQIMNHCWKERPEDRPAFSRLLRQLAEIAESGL

[11] = target: T1, Tyrosine-protein kinase ITK/TSK (Homo sapiens); details: at 1 µM
[12] = target: Tyrosine-protein kinase JAK1 (Homo sapiens) (UniProt P23458); details: at 0.1 µM
[13] = target: Tyrosine-protein kinase JAK1 (Homo sapiens) (UniProt P23458); details: at 1 µM
[14] = target: Tyrosine-protein kinase JAK2 (Homo sapiens) (UniProt O60674); details: at 0.1 µM
[15] = target: Tyrosine-protein kinase JAK2 (Homo sapiens) (UniProt O60674); details: at 1 µM
[16] = target: T2, Tyrosine-protein kinase JAK3 (Homo sapiens) (UniProt P52333); details: at 0.1 µM
T2 sequence (whole entry): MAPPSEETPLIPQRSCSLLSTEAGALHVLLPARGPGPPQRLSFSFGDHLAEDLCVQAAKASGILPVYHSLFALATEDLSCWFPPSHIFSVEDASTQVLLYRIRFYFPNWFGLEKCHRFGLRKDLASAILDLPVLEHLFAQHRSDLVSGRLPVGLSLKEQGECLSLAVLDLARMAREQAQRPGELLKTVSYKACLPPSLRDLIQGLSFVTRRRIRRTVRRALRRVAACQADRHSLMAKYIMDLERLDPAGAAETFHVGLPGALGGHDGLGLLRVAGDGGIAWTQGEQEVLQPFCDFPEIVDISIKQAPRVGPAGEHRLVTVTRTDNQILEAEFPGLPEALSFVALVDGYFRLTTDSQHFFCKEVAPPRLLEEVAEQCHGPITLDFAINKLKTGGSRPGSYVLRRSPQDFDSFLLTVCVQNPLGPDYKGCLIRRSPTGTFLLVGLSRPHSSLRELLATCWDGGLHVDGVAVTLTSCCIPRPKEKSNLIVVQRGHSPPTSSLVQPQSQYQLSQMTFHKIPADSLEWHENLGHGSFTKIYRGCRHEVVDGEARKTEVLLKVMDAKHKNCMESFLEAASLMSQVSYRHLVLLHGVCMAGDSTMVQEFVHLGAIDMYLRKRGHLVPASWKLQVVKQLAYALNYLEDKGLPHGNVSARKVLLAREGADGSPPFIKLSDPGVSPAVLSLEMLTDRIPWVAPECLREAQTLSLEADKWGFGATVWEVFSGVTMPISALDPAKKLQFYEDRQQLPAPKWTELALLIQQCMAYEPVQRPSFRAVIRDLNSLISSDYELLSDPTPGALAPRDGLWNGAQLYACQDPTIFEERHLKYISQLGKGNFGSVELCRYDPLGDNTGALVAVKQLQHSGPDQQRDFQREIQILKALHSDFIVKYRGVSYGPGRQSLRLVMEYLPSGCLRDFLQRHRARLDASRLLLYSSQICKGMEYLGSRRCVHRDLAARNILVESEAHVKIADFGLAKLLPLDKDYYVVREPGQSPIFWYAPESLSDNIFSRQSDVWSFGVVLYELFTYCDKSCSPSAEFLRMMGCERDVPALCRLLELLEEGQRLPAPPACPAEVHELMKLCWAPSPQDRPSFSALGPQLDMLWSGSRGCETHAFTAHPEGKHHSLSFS

[17] = target: T2, Tyrosine-protein kinase JAK3 (Homo sapiens); details: at 1 µM
[18] = target: Vascular endothelial growth factor receptor 2 (Homo sapiens) (UniProt P35968); details: at 0.1 µM
[19] = target: Vascular endothelial growth factor receptor 2 (Homo sapiens) (UniProt P35968); details: at 1 µM
[20] = target: Mast/stem cell growth factor receptor Kit (Homo sapiens) (UniProt P10721); details: at 0.1 µM;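 further: values are mean inhibition of KIT, from the GSK PKIS dataset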

Chain of Insulin receptor-related protein (Homo sapiens) (P14616 27-742 limits assumed): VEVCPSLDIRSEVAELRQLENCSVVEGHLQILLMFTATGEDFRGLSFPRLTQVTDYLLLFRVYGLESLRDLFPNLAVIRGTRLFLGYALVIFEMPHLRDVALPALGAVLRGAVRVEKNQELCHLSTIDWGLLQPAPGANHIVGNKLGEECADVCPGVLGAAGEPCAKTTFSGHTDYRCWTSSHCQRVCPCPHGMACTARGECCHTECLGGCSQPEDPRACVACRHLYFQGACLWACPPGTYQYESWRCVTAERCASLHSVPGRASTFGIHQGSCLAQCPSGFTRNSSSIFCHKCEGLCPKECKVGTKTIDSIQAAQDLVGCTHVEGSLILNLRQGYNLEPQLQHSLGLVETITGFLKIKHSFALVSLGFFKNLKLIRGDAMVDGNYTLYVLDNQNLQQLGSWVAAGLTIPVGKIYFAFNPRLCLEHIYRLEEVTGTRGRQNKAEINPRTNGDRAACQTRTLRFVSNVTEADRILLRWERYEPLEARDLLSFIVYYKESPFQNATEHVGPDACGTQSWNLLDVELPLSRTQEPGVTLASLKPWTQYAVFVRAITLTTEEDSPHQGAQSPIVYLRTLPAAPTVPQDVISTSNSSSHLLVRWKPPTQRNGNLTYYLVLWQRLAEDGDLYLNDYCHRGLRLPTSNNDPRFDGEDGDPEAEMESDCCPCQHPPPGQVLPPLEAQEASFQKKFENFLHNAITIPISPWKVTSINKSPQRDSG
Chain of Insulin receptor-related protein (Homo sapiens) (P14616 747-1297 limits assumed): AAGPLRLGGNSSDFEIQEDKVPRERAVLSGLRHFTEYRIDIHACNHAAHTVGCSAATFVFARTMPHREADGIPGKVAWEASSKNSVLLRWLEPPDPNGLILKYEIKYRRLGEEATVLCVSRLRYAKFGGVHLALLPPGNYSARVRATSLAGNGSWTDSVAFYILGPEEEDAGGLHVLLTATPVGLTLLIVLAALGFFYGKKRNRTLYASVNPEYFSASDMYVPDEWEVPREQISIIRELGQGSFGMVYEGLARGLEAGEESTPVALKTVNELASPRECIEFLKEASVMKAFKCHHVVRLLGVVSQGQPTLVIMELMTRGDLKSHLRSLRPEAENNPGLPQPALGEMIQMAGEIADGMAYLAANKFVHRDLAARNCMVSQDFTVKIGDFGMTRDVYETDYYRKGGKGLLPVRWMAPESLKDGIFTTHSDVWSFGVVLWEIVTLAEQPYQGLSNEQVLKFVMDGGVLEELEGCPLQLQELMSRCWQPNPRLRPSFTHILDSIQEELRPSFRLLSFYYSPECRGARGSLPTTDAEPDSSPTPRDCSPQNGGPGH
Chain of Insulin-like growth factor 1 receptor (Homo sapiens) (P08069 31-736 limits assumed): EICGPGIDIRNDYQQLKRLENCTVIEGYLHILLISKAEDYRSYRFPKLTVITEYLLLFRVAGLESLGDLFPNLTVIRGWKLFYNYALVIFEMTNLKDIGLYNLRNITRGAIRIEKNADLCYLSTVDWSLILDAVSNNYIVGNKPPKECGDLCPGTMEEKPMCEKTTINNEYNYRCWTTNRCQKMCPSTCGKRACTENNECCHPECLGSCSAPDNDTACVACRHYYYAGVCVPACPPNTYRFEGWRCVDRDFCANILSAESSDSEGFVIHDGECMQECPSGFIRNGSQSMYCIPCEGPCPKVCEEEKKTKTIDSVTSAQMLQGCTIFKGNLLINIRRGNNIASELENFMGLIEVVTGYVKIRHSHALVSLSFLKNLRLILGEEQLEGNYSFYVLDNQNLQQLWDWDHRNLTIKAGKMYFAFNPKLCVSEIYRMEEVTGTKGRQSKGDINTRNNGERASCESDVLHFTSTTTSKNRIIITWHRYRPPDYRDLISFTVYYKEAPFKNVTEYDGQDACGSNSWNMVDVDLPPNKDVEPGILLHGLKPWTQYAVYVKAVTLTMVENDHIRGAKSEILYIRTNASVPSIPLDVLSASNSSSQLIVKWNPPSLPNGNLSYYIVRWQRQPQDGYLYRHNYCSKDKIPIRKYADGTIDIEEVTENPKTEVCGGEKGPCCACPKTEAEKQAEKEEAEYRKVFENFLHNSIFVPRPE
Chain of Insulin-like growth factor 1 receptor (Homo sapiens) (P08069 741-1367 limits assumed): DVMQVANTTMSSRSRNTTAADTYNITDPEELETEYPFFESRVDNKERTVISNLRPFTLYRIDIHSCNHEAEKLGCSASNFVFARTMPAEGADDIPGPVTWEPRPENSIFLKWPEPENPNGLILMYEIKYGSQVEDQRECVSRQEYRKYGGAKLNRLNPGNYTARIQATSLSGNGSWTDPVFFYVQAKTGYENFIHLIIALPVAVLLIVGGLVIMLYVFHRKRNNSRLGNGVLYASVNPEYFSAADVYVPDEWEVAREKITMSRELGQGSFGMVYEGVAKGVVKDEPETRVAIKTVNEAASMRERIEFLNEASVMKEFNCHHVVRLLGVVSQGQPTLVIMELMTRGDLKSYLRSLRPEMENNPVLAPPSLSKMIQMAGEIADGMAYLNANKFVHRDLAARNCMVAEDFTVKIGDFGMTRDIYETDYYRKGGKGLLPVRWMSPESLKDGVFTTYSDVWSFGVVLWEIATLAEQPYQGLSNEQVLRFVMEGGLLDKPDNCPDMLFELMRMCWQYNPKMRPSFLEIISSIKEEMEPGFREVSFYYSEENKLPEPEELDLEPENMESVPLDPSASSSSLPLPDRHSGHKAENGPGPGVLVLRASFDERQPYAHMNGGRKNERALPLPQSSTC
Chain of Tyrosine-protein kinase JAK1 (Homo sapiens) (P23458 whole entry): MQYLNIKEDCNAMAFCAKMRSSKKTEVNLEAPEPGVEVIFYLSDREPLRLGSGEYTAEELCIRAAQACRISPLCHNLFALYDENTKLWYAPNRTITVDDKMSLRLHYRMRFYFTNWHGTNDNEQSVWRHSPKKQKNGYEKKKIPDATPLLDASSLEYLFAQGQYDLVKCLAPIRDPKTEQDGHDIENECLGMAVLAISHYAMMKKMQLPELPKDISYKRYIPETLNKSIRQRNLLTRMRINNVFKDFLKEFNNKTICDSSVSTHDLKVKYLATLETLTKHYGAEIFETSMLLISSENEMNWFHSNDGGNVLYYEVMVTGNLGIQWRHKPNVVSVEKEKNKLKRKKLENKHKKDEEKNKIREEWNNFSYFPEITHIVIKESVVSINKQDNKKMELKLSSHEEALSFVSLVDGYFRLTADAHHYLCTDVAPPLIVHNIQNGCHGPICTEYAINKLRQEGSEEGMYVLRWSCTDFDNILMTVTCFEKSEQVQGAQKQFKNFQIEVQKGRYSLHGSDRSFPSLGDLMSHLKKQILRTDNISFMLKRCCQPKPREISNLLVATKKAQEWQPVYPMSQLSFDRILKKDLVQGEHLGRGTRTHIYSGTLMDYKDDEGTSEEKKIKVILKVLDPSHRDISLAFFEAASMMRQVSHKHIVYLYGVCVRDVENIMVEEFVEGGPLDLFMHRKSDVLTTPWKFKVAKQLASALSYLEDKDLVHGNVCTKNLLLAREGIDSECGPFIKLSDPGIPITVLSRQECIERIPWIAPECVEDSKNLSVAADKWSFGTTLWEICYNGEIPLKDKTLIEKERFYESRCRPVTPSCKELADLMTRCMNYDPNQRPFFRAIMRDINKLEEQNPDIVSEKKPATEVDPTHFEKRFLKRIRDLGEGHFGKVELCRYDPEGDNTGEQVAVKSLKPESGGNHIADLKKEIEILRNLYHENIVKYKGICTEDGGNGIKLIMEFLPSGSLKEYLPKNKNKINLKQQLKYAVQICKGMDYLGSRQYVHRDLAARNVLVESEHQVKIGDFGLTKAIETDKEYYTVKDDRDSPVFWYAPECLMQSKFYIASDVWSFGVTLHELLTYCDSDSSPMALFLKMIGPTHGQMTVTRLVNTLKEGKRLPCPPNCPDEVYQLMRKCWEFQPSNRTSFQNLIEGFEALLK
Chain of Tyrosine-protein kinase JAK2 (Homo sapiens) (O60674 whole entry): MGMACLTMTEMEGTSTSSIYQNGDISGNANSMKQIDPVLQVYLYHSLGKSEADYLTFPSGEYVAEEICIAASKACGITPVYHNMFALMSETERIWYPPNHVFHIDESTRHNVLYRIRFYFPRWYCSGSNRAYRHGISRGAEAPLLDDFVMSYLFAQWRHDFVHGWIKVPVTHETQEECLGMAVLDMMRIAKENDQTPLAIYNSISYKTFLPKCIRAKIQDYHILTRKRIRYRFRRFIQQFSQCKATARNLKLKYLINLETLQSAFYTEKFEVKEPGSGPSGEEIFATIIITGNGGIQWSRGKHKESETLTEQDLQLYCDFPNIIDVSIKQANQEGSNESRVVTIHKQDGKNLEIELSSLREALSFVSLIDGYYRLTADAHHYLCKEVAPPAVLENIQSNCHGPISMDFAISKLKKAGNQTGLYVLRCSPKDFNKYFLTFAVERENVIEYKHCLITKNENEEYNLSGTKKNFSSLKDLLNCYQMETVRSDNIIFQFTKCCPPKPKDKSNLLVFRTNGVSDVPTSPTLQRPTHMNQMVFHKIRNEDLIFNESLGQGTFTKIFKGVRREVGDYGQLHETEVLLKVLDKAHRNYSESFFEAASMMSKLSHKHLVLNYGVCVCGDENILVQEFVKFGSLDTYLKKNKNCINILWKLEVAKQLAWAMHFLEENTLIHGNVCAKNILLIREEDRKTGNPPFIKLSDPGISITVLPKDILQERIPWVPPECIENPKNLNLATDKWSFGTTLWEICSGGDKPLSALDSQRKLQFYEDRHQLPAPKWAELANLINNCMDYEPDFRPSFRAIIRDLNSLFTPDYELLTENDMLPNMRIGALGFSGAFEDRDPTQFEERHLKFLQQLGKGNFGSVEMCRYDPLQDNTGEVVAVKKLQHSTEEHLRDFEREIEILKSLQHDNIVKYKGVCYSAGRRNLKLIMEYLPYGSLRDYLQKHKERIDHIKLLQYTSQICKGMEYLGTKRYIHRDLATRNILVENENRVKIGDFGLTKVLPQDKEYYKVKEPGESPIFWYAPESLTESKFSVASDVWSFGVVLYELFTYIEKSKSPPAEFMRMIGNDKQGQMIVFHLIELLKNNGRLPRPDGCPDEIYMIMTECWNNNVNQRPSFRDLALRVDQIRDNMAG

SMILES	inhibition [1]	inhibition [2]	inhibition [3]	inhibition [4]	inhibition [5]	inhibition [6]	inhibition [7]	inhibition [8]	inhibition [9]	inhibition [10]	inhibition [11]	inhibition [12]	inhibition [13]	inhibition [14]	inhibition [15]	inhibition [16]	inhibition [17]	inhibition [18]	inhibition [19]	inhibition [20]
COc1cccc(-n2ncc3c(N/N=C/c4ccc(F)cc4)ncnc32)c1	31.1%	6.41%	17.5%	2.52%	3.62%	-0.02%	2.69%	2.92%	2.32%	1.34%	2.7%	4.84%	6.9%	1.38%	4.42%	-1.52%	1.02%	8.15%	20.6%	5.42%
COc1cc2ncn(-c3cc(OCc4ccccc4C(F)(F)F)c(C(=O)N(C)C)s3)c2cc1OC	8.11%	2.13%	10.1%	1.61%	-0.15%	2.79%	1.7%	-2.24%	-0.76%	0.81%	1.76%	-1.58%	8.12%	0.32%	-0.19%	-0.48%	14.7%	6.67%	27.5%	0.26%
CN1CCC(n2cnc(-c3ccc(F)cc3)c2-c2ccnc(Nc3ccccc3)n2)CC1	8.11%	4.85%	11.1%	1.01%	1.68%	1.5%	0.39%	0.31%	2.49%	0.83%	1.68%	1.51%	8.4%	0.27%	0.26%	-0.54%	1.46%	4.35%	12.4%	2.33%
NS(=O)(=O)c1ccc(Nc2ncc(-c3ccccc3)o2)cc1	5.41%	4.43%	10.7%	3.39%	3.81%	2.2%	4.14%	3.04%	1.16%	1.19%	2.34%	3.09%	5.63%	0.87%	3.74%	-0.66%	3.55%	6.16%	23.6%	38.7%
CCNC(=O)O[C@H]1CN[C@H](C#Cc2cc3ncnc(Nc4ccc(OCc5cccc(F)c5)c(Cl)c4)c3s2)C1	1.8%	5.66%	5.6%	3.27%	2.91%	0.78%	6.61%	0.8%	1.47%	1.32%	1.96%	7.02%	-0.58%	3.47%	2.64%	-1.24%	1.79%	6.2%	4.4%	4.29%
Cc1ccc2c(-c3ccnc(Nc4ccccc4)n3)c(-c3ccc(F)cc3)nn2n1	68.9%	11.9%	43.9%	1.92%	5.18%	1.31%	7.57%	4.42%	2.61%	1.54%	2.3%	3.23%	-5.84%	1.55%	2.93%	-0.48%	2.61%	21%	64%	23.8%
CCN1CCC(CC(=O)Nc2n[nH]c3nnc(-c4cccc(F)c4F)cc23)CC1	3.55%	3.51%	1.32%	0.88%	2.99%	1.72%	4.05%	1.41%	0.88%	-1.01%	1.3%	3.38%	4.71%	0.88%	0.1%	-2.12%	1.45%	0.77%	4.46%	0.04%
CC1=C(C(=O)Nc2cc(Cl)c3[nH]ncc3c2)C(c2ccc(C(F)(F)F)cc2)CC(=O)N1 (stereo not given)	4.45%	4.68%	6.23%	2.66%	2.67%	5.06%	6.02%	0.76%	1.79%	1.11%	2.35%	9.58%	51.5%	2.99%	29.2%	2.49%	42.3%	4.67%	6.91%	4.2%
O=S(=O)(CCNCc1ccc(-c2ccc3ncnc(Nc4ccc(OCc5cccc(F)c5)c(Cl)c4)c3c2)o1)c1ccccc1	4.09%	7.05%	8.65%	4.87%	7.55%	3.73%	6.24%	4.04%	4.07%	0.82%	2.79%	3.16%	5.23%	1.04%	1.11%	-3.52%	-1.28%	5.96%	8.62%	6.8%
Nc1nc(-c2cccc(Cl)c2)c(-c2ccc3ncccc3n2)s1	5.51%	3.98%	9.71%	3.52%	2.56%	6.92%	7.08%	1.7%	4.52%	1.66%	1.36%	2.71%	14.3%	0.64%	0.69%	-2.58%	-0.69%	33.1%	67.4%	5.86%
CCn1cc(-c2ccnc3[nH]ccc23)c(-c2cccc(NC(=O)Nc3ccc(OCc4ccccc4)cc3)c2)n1	1.64%	0.36%	2.34%	-3.42%	0.41%	2.08%	3.81%	-1.45%	-1.26%	-0.92%	-0.24%	1.9%	1.7%	-0.01%	-1.69%	-1.38%	-0.25%	0.29%	7.33%	-2.3%
Fc1cccc(COc2ccc(Nc3ncnc4sc(-c5ccco5)cc34)cc2Cl)c1	4.89%	4.32%	6.64%	0.23%	0.87%	1.94%	2.78%	2.1%	2.84%	0.55%	3.14%	0.17%	3.56%	1.34%	1.22%	-3.93%	-1.55%	3.37%	10.4%	6.1%
COC(=O)Nc1nc2ccc(Oc3ccc(NC(=O)Nc4cccc(Cl)c4)cc3)cc2[nH]1	2.41%	3.38%	2.91%	3.52%	2.1%	-1.15%	0.68%	-1.26%	-0.57%	0.74%	0.42%	0.77%	4.07%	0.38%	-0.26%	-0.87%	-0.3%	32.4%	62.5%	72.9%
CC(C)COC(=O)c1ccc2c(c1)/C(=C/Nc1ccc(S(N)(=O)=O)cc1)C(=O)N2	71.6%	4.68%	38.5%	0.52%	1.72%	2.06%	2.17%	-3.52%	0.22%	0.34%	5.29%	0.07%	12.7%	-0.31%	12.3%	2.41%	45.5%	40.4%	71.5%	-0.74%
